Experiments:
Conditions in all cases: concentration: 1 μM, replicates: in singlicate; n = 1
SRPK2 = tested on: SRPK2
SRPK3 = tested on: SRPK3
STK16 = tested on: STK16
STK33 = tested on: STK33
STK35 = tested on: STK35
STK36 = tested on: STK36
STK39 = tested on: STK39
SYK = tested on: SYK
SgK110 = tested on: SgK110
TAK1 = tested on: T1, TAK1
T1 construct: gene MAP3K7

TAOK1 = tested on: TAOK1
TAOK2 = tested on: TAOK2
TAOK3 = tested on: TAOK3
TBK1 = tested on: TBK1
TEC = tested on: TEC
TESK1 = tested on: TESK1
TGFBR1 = tested on: TGFBR1
TGFBR2 = tested on: TGFBR2
TIE1 = tested on: TIE1
TIE2 = tested on: T2, TIE2
T2 construct: gene TEK
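Note: KINOMEscan kinase panel screen.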

SMILES | %Inh (SRPK2) [%] | %Inh (SRPK3) [%] | %Inh (STK16) [%] | %Inh (STK33) [%] | %Inh (STK35) [%] | %Inh (STK36) [%] | %Inh (STK39) [%] | %Inh (SYK) [%] | %Inh (SgK110) [%] | %Inh (TAK1) [%] | %Inh (TAOK1) [%] | %Inh (TAOK2) [%] | %Inh (TAOK3) [%] | %Inh (TBK1) [%] | %Inh (TEC) [%] | %Inh (TESK1) [%] | %Inh (TGFBR1) [%] | %Inh (TGFBR2) [%] | %Inh (TIE1) [%] | %Inh (TIE2) [%]
Cc1ccc(NC(=O)c2ccc(Cl)cc2)cc1-c1ccc(C(=O)Nc2ccncc2)cc1 [GSK1398467] | 0 | 0 | 7 | 0 | 0 | 0 | 6 | 3 | 0 | 0 | 0 | 0 | 0 | 7 | 12 | 14 | 1 | 0 | 0 | 0
CNc1cc(-c2ccc3c(N)n[nH]c3c2)nc(N)n1 [GSK2224810] | 1 | 0 | 19 | 0 | 6 | 0 | 0 | 7 | 0 | 26 | 56 | 0 | 9 | 9 | 15 | 0 | 36 | 47 | 0 | 0
Cc1ccc(NC(=O)Nc2ccccc2)cc1-c1ccc(C(=O)Nc2ccncc2)cc1 [GSK1398471] | 0 | 0 | 9 | 0 | 0 | 0 | 3 | 24 | 0 | 0 | 0 | 0 | 0 | 17 | 0 | 2 | 0 | 0 | 0 | 0
Cn1cnc2c(N)ncnc21 [SKF-97623] | 10 | 18 | 0 | 0 | 19 | 0 | 2 | 0 | 0 | 0 | 0 | 0 | 0 | 0 | 0 | 0 | 9 | 2 | 0 | 0
O=C1NC(=O)C(c2ccc(Cl)cc2)=C1Nc1ccc(O)cc1 [SB-340867] | 18 | 0 | 0 | 0 | 0 | 11 | 0 | 4 | 50 | 0 | 0 | 0 | 0 | 0 | 0 | 12 | 1 | 0 | 0 | 0
Cc1ccc(-c2nc(Nc3ccncc3)c3ccccc3n2)s1 [GSK189015] | 0 | 18 | 12 | 12 | 18 | 0 | 15 | 5 | 0 | 0 | 0 | 0 | 5 | 7 | 8 | 61 | 6 | 21 | 19 | 12
O=C(Nc1n[nH]c2nc(-c3cccs3)c(Br)cc12)C1CCCC1 [SB-743341] | 15 | 20 | 23 | 1 | 0 | 1 | 33 | 5 | 18 | 38 | 0 | 0 | 0 | 0 | 0 | 25 | 19 | 7 | 33 | 15
COc1ccc(CSc2nnc(-c3ccc4nccn4c3)o2)cc1C(F)(F)F | 0 | 16 | 3 | 2 | 16 | 10 | 0 | 0 | 0 | 33 | 22 | 13 | 0 | 10 | 21 | 12 | 14 | 12 | 22 | 0
COc1cccc(CNC(=O)NC2CCN(c3ccnc(Nc4ccc(F)cc4)n3)C2)c1 (stereo not drawn) [GSK1379723] | 0 | 16 | 10 | 0 | 5 | 0 | 10 | 18 | 1 | 0 | 0 | 0 | 0 | 0 | 7 | 100 | 21 | 0 | 24 | 0
COc1cc2ncnc(Nc3cccc(Br)c3)c2cc1OC.Cl [GI230329] | 40 | 0 | 0 | 0 | 0 | 0 | 5 | 13 | 17 | 0 | 0 | 0 | 0 | 7 | 0 | 31 | 1 | 0 | 0 | 0
COc1ccc(CSc2nnc(-c3ccc4ncsc4c3)o2)cc1C(F)(F)F | 0 | 0 | 15 | 0 | 0 | 0 | 0 | 0 | 25 | 0 | 31 | 9 | 0 | 13 | 0 | 3 | 5 | 19 | 0 | 19
CC[C@@H]1CO[C@H](C(=O)Nc2ccccc2)CN1c1cc(-c2ccc3c(N)n[nH]c3c2)nc(NC)n1 [GSK2376236] | 0 | 0 | 21 | 2 | 0 | 0 | 0 | 0 | 0 | 6 | 0 | 1 | 0 | 31 | 0 | 0 | 9 | 0 | 4 | 0
CCn1c(-c2c(N)noc2C)nc2cnccc21 [SB-737856] | 0 | 2 | 0 | 0 | 0 | 0 | 6 | 1 | 0 | 0 | 0 | 0 | 0 | 0 | 1 | 54 | 4 | 0 | 0 | 0
NS(=O)(=O)c1cccc(N/C=C2\C(=O)Nc3ccc(S(=O)(=O)Cc4c(Cl)cccc4Cl)cc32)c1 [GSK398099] | 0 | 0 | 19 | 0 | 0 | 0 | 0 | 0 | 0 | 0 | 0 | 2 | 10 | 37 | 6 | 9 | 0 | 0 | 0 | 0
O=c1cc(N2CCOCC2)nc2n(Cc3cccc(Cl)c3Cl)c3ccccc3n12 [GSK2299009] | 0 | 15 | 31 | 18 | 14 | 0 | 0 | 50 | 0 | 0 | 0 | 0 | 0 | 22 | 20 | 17 | 0 | 0 | 24 | 5
O=C(Nc1n[nH]c2nc(-c3cccs3)c(Br)cc12)C1CC1 [SB-735297] | 0 | 8 | 0 | 0 | 0 | 12 | 7 | 10 | 0 | 6 | 10 | 0 | 0 | 33 | 0 | 19 | 0 | 0 | 0 | 12
Cc1ccc(NC(=O)Nc2ccc(Cl)cc2)cc1-c1ccc(C(=O)Nc2ccncc2)cc1 [GSK1398472] | 0 | 46 | 0 | 0 | 0 | 1 | 0 | 31 | 10 | 0 | 0 | 0 | 0 | 8 | 0 | 54 | 3 | 0 | 0 | 0
CSc1ccc(-c2nc3n(c2-c2ccncc2)CCC3)cc1 [SKF-105561] | 25 | 0 | 4 | 11 | 3 | 16 | 0 | 18 | 0 | 0 | 0 | 14 | 9 | 0 | 11 | 8 | 15 | 13 | 0 | 0
COc1ccc(Nc2nccc(NCCNC(=O)Nc3cc(C)ccc3C)n2)cc1 [GSK1379899] | 0 | 10 | 0 | 0 | 0 | 0 | 0 | 24 | 0 | 0 | 0 | 0 | 1 | 0 | 16 | 7 | 0 | 0 | 0 | 0
COc1ccc(-c2coc3ccc(-c4nnc(C)o4)cc23)cc1 | 0 | 0 | 21 | 0 | 0 | 13 | 0 | 17 | 52 | 0 | 0 | 0 | 0 | 30 | 0 | 8 | 3 | 43 | 0 | 40
CN1c2ccc(-c3ccc(C(N)=O)cc3)cc2-c2[nH]ncc2S1(=O)=O | 8 | 0 | 1 | 0 | 12 | 0 | 3 | 26 | 0 | 31 | 0 | 28 | 0 | 0 | 0 | 19 | 13 | 11 | 0 | 0
